In the supplement of paper PMC11732987, “Enantioselective OTUD7B fragment discovery through chemoproteomics screening and high-throughput optimisation” (Communications Chemistry, 2025):

What was measured:
Test in all cases: log2 ratio of Biotin-Ahx-Ub-VS probe labelling (fragment/DMSO); higher = less target engagement (more negative = stronger competition), active = hit call of the paper (q ≤ 0.05, log2 ratio ≤ -1)
Conditions in all cases: compound concentration: 200 uM; treatment time: 3 h
USP34 = USP34 (UniProt Q70CQ2)
Chain of USP34 (Q70CQ2 whole entry, the tested form may be a part): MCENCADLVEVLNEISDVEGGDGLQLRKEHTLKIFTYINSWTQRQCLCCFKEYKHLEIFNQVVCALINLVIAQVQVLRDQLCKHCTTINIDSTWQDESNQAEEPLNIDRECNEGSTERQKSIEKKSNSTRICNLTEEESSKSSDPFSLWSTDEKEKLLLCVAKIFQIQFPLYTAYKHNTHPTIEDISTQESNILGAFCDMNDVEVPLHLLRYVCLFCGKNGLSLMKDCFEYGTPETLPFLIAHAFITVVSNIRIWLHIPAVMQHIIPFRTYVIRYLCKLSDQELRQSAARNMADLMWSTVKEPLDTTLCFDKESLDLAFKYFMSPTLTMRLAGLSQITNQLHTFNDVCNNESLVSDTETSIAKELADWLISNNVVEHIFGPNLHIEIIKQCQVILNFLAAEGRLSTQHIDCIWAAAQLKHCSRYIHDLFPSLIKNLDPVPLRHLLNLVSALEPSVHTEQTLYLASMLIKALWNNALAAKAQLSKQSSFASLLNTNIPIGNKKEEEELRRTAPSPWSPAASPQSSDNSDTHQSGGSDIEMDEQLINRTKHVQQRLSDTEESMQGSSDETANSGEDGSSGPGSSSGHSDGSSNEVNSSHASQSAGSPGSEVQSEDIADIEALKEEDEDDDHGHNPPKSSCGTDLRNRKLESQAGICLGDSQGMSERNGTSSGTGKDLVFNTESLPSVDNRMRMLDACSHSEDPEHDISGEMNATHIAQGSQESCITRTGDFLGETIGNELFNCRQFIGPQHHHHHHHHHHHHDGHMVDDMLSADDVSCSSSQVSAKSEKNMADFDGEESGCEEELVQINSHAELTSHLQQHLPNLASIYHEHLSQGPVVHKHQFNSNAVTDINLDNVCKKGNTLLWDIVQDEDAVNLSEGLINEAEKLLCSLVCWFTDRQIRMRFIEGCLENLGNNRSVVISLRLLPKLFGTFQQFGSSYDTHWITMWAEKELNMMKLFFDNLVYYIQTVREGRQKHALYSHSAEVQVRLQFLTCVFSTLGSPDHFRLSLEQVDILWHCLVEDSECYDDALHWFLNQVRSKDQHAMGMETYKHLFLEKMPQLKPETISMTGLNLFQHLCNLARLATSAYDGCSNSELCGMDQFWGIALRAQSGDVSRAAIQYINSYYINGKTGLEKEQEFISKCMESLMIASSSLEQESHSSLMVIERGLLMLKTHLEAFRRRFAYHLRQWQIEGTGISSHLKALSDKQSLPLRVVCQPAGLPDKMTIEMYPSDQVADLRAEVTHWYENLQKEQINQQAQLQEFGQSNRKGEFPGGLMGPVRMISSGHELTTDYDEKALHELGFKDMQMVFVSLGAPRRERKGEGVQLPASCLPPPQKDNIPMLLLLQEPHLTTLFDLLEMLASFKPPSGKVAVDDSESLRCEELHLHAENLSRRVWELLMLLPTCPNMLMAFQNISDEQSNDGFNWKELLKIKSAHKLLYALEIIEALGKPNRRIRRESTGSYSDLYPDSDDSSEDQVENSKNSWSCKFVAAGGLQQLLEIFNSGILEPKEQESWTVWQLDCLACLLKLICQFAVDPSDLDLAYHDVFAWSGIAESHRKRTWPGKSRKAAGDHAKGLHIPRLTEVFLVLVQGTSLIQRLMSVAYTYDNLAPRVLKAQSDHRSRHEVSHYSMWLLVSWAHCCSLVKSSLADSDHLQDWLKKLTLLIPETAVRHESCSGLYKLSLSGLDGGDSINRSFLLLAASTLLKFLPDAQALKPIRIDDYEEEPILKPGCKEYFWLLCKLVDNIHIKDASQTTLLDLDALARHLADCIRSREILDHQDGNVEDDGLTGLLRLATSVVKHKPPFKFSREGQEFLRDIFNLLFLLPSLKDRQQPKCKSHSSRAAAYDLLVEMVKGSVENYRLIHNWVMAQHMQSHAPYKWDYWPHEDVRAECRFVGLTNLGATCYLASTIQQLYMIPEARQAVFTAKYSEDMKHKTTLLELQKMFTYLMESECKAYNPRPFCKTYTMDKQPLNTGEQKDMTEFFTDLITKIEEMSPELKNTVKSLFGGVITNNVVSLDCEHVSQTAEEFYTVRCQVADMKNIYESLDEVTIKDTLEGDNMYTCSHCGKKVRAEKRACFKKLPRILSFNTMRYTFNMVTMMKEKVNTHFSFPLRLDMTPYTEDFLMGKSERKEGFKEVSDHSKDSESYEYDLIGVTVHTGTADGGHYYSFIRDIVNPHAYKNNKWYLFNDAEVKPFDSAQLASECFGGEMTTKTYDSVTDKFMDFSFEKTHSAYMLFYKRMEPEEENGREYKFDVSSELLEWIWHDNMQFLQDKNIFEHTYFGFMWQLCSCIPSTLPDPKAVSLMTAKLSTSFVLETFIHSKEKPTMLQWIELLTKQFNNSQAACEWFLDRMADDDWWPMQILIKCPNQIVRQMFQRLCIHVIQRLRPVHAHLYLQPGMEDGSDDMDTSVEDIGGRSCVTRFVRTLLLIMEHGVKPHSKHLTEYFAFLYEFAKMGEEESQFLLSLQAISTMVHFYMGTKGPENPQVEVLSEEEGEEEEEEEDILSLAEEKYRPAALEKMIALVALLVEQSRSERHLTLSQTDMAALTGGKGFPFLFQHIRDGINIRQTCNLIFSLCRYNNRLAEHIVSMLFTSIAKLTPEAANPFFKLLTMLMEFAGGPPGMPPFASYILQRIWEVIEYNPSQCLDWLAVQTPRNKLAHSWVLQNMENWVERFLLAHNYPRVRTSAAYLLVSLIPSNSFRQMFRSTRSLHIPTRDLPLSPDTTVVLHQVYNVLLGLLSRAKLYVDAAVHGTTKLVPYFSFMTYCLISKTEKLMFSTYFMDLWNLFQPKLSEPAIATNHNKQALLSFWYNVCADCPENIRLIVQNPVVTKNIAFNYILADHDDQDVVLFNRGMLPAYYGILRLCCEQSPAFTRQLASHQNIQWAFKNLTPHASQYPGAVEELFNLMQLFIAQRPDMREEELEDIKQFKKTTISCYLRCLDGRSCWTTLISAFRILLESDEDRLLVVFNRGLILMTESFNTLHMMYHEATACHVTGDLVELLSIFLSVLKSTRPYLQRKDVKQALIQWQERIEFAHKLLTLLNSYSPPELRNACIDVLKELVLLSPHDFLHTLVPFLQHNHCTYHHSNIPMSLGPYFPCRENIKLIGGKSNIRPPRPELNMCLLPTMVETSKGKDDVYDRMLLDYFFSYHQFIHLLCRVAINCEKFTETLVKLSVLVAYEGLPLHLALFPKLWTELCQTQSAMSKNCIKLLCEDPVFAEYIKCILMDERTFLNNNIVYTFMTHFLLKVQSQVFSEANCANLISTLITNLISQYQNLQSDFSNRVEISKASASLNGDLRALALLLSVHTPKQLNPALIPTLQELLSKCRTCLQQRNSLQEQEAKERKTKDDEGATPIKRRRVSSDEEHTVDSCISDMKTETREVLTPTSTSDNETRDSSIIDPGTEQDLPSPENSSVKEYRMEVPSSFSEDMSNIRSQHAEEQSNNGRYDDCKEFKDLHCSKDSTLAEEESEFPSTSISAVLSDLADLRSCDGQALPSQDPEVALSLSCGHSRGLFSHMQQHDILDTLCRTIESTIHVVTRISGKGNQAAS
Procedure, shortened: (§1)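 Each value is an average log2 ratio of fragment to vehicle, tested by unpaired t-test. The underlying Spectronaut label-free quantities were global-median-normalised, and only proteins with ≥2 unique peptides were included. Triplicate HEK293T lysate samples (495 µg) were exposed to fragment at 200 µM or vehicle for 3 h, then to Biotin-Ahx-Ub-VS at 0.5 µM final for 1 h, before NeutrAvidin enrichment of labelled DUBs, LysC and trypsin digestion, and diaPASEF LC-MS/MS.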

USP36 = target: T1, USP36 (UniProt Q9P275)
T1 sequence (whole entry): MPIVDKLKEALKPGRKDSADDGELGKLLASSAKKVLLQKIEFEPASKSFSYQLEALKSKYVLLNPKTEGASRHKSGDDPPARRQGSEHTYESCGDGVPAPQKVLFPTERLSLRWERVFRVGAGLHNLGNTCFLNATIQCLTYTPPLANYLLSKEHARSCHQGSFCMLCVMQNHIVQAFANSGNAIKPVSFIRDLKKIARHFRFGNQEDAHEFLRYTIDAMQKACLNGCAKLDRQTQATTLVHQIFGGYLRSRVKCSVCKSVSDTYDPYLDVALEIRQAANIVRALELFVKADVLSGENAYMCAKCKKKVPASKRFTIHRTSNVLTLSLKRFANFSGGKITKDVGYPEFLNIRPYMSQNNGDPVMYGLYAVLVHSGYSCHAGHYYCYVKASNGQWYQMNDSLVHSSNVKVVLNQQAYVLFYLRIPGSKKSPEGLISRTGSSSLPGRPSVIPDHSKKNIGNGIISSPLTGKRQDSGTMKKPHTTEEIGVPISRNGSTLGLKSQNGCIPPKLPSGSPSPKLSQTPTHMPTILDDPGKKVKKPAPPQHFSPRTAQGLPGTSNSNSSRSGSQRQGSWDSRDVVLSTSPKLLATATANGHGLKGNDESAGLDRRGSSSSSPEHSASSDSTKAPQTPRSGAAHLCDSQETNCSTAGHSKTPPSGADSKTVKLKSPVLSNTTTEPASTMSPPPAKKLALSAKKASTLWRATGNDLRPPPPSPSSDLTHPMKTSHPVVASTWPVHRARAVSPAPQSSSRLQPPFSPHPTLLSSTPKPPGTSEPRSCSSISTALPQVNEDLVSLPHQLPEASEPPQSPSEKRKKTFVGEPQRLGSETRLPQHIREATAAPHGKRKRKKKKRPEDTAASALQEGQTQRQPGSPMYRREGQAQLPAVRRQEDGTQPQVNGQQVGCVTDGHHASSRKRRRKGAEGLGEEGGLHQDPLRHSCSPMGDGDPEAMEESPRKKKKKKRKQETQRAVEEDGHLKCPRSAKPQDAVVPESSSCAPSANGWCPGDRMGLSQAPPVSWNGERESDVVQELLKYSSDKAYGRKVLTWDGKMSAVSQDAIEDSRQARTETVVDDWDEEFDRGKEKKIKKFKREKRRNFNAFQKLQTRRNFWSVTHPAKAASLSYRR
Procedure, shortened: as §1

USP38 = target: T2, USP38 (UniProt Q8NB14)
T2 sequence (whole entry): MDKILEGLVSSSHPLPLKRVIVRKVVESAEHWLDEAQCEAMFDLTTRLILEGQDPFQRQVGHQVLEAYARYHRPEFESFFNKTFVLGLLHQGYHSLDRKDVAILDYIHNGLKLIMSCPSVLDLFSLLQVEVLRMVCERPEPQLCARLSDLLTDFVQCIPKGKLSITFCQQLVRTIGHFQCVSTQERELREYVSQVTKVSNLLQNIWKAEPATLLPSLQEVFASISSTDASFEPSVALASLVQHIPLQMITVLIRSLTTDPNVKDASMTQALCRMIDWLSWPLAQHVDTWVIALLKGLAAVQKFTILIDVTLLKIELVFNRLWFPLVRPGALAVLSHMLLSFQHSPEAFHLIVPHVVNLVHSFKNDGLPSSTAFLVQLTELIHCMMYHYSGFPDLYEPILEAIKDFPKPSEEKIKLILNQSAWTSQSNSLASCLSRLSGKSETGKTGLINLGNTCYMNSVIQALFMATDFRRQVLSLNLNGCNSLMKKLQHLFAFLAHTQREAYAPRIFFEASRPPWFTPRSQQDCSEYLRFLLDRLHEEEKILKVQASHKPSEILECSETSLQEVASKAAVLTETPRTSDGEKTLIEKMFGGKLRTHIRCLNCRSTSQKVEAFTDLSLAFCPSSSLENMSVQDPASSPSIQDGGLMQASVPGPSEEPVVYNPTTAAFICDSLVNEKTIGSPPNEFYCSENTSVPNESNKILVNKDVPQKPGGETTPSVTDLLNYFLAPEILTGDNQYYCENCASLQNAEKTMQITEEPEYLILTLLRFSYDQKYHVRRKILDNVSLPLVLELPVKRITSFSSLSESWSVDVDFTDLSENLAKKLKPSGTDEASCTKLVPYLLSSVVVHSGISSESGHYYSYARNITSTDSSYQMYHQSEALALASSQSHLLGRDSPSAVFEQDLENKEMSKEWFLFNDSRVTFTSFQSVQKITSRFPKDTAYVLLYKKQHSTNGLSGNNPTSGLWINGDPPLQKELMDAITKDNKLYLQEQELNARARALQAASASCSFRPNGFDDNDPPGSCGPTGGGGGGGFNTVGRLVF
Procedure, shortened: as §1

USP39 = target: T3, USP39 (UniProt Q53GS9)
T3 sequence (whole entry): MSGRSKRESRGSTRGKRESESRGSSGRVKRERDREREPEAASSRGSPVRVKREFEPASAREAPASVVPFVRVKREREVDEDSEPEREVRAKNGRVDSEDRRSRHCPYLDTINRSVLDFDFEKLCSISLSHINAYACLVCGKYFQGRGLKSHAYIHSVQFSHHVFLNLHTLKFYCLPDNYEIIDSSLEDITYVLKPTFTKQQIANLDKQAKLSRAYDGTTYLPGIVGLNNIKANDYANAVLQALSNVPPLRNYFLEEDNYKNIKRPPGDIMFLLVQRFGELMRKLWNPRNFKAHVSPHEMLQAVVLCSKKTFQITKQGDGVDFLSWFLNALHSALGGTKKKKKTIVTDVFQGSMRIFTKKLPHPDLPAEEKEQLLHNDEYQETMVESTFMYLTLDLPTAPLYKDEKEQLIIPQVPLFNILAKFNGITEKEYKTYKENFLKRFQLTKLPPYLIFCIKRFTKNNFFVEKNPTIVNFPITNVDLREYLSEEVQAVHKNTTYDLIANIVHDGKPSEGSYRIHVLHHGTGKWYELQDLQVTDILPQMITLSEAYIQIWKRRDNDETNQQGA
Procedure, shortened: as §1

USP4 = target: T4, USP4 (UniProt Q13107)
T4 sequence (whole entry): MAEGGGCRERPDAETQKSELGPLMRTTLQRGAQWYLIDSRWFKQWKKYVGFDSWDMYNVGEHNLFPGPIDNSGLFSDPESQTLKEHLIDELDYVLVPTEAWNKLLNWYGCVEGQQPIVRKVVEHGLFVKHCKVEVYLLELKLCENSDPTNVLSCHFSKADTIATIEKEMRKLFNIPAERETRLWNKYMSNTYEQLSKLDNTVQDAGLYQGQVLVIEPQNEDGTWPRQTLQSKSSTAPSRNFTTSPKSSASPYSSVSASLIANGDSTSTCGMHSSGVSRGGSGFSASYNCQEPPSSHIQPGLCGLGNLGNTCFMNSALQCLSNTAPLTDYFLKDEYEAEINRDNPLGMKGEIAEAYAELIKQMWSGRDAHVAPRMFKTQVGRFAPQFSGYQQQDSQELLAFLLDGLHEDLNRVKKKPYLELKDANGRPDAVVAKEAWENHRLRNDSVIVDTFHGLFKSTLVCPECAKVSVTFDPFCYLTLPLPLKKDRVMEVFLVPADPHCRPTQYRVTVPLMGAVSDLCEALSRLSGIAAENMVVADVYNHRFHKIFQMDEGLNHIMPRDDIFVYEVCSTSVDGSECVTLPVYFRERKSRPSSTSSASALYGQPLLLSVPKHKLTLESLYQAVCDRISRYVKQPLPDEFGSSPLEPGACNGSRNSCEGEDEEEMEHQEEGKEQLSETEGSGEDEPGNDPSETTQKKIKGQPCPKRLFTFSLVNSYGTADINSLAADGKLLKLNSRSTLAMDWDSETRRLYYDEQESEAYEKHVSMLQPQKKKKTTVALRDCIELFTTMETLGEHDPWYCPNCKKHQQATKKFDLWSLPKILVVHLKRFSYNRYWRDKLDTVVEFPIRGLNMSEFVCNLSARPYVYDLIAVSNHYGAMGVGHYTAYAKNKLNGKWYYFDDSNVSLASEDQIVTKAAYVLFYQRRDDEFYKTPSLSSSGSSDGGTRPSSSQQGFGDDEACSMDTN
Procedure, shortened: as §1

Measured: log2 ratio of Biotin-Ahx-Ub-VS probe labelling

CS(=O)(=O)N1CCCN(C(=O)CCl)CC1
inactive: USP34 -0.016 | USP36 -0.255 | USP38 -0.0208 | USP39 0.0871 | USP4 -0.0865
